Assay outcomes: PubChem BioAssay, National Center for Advancing Translational Sciences (NCATS)
This is a sample that favours compounds with a hit; in the whole collection about 7.9% have one here.
KB-3-1 tox – KB-3-1 parental cell cytotoxicity; KB-3-1 viability, CellTiter-Glo ATP luminescence, 72 h; 400,000 compounds, 1.4% hits; Potency, µM (series often up to 46.1 µM), most hits filed as cytotoxic; note: nearly all actives have a fitted effect of over 60% in size
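Screening of KB-3-1 cells (DMEM, 10% FBS, phenol-red free) ran from lowest to highest compound concentration; after 72 h at 37 °C viability was read luminescently and curves fitted.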
KB-V1 cytotox – kills drug-selected multidrug resistant KB-V1 cells. KB-V1 MDR cells viability, CellTiter-Glo, 72 h. Potency, µM (highest dose often 46.1 µM), most hits filed as cytotoxic. 400,000 compounds, 3.4% hits; note: nearly all actives have a fitted effect of over 60% in size
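Readout: CellTiter-Glo luminescence, 10 min after addition. Cells: KB-V1 MDR subline, 72 h at 37 degrees C with compound. Analysis: corrected, normalized data fitted to concentration-effect curves.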
MCF10A rerep – induces DNA re-replication in MCF 10a normal breast cells | Potency, µM (titrated, usually from 46.1 µM), actives largely listed as activators | 350,000 compounds, 2.9% hits | MCF 10A DNA re-replication, Hoechst nuclear intensity, 48 h; note: nearly all actives have a fitted effect of over 50% in size
HT1080 IDH1KD tx – toxicity to HT-1080 IDH1 knockdown cells (counter line). 360,000 compounds, 2% hits. Potency, µM (highest dose often 46.1 µM), actives largely listed as cytotoxic. HT-1080 IDH1 knockdown viability, ATP luminescence, 48 h. AID 686971
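Using the IDH1-knockdown HT-1080 line run in the same batch and compound series as the NT line, viability after 48 h at 37 °C was determined by CellTiter-Glo luminescence and expressed as % activity.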
SW480 rereplic – DNA re-replication induction in SW480 cells. SW480 DNA re-replication, Hoechst DNA content imaging, 48 h. Potency, µM (series often up to 46.1 µM), usual class: activators. 340,000 compounds, 1.8% hits. AID 624297; note: nearly all actives have a fitted effect of over 55% in size
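Cells (250 per well) received 23 nL compound or DMSO by pin tool and were kept 48 hr at 37 C, 5% CO2. Nuclei were then stained with Hoechst for 40 min and scanned for DNA content.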
HT1080NT lethal – kills 2HG-producing HT-1080-NT fibrosarcoma cells; HT-1080-NT fibrosarcoma viability, CellTiter-Glo ATP luminescence, 48 h; Potency, µM (titrated, usually from 46.1 µM), most hits filed as cytotoxic; 360,000 compounds, 1.6% hits;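 note: NT is the 2HG producing partner of a matched IDH1 knockdown line; nearly all actives have a fitted effect of over 55% in size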
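750 cells/well, RPMI + 5% FBS; 2 h settle, compound pin-transfer, 48 h at 37 degrees C. CellTiter-Glo 10 min RT, luminescence. Normalized to DMSO and media-only wells.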
A number is an active result; – = inactive; ? = inconclusive; · = not tested or not shown. Calls come from the whole dose curve; as a rule, active = well fitted curve in the direction sought with a large enough effect; inconclusive = small, poorly fitted or top-dose-only effect, or another doubt; inactive = no such curve, though single readings can be large; an effect the other way counts as inactive or inconclusive.

SMILES	KB-3-1 tox	KB-V1 cytotox	MCF10A rerep	HT1080 IDH1KD tx	SW480 rereplic	HT1080NT lethal
CCOc1ccc(OCC)c(NC(=O)C2CCCN(C(=O)c3ccc(Cl)cc3)C2)c1 (stereo unspecified)	–	7.31µM	–	–	–	–
O=C(N/N=C/c1ccncc1)c1ccc(NC(=O)c2cccc(Cl)c2)cc1	–	–	–	–	–	–
CCN(CC(=O)Nc1ccccc1C(=O)OC)S(=O)(=O)c1ccccc1	–	–	–	–	–	–
CNC(=O)C(C)c1ncc(C(F)(F)F)cc1Cl (stereo unspecified)	–	–	–	–	–	–
Cc1cc(C(=O)NC2CCCc3c2cnn3-c2ccc(C(C)(C)C)cc2)nn1C (stereo unspecified)	?	?	?	–	–	13µM
CN1C(=O)Cn2c1nc1ccccc12	–	–	–	–	–	–
NCCCC[C@@H]1NC(=O)c2cc([N+](=O)[O-])cc(I)c2SC[C@@H](C(=O)NCC(N)=O)NC(=O)CNC1=O	–	–	–	–	–	–
O=C(Nc1ccc(N2CCCC2)cc1)c1cc2ccccc2o1	–	–	–	–	–	–
CC1CC(C)CN(C(=O)CCCn2c(=S)[nH]c3ccccc3c2=O)C1 (stereo unspecified)	–	–	–	–	–	–
CCOC(=O)c1cnc2c(C(F)(F)F)cccc2c1Nc1cccc(C(=O)OC)c1	–	–	·	·	·	·
OC(COc1ccccc1)CN1CCN(CC(O)COc2ccccc2)CC1 (stereo unspecified)	–	–	?	–	–	–
CN(C)S(=O)(=O)N1CCc2ccc(NC(=O)c3ccc(C(F)(F)F)cc3)cc2C1	?	?	–	?	–	16µM
COc1ccc(CNC(=O)c2cc3c(C)nc4ccccc4c3o2)c(OC)c1	?	12µM	–	?	–	–
COc1ccc(C(=O)NCC2OCCc3ccccc32)c(O)c1 (stereo unspecified)	–	–	–	–	–	–
COc1cc(-c2ccc(NC(C)=O)c(OC)c2)ccc1NC(C)=O	–	–	–	–	–	–
CCc1noc(C)c1C(=O)Nc1nc(-c2ccc(OC)cc2OC)cs1	–	–	–	–	–	–
C=C1CC2(CC(c3ccccc3)OC(c3ccccc3)C2)OC1=O (stereo unspecified)	?	?	12µM	16µM	?	?
COC(=O)c1ccc(C(=O)NC2CCCc3c2cnn3-c2ccc(C)c(C)c2)cc1 (stereo unspecified)	1.64µM	5.17µM	2.31µM	23.1µM	6.51µM	14.6µM
Cc1cccc(C)c1OCC(=O)Nn1c(=O)[nH]c2ccccc2c1=O	–	?	–	–	–	–
Cc1nc(N2CCCCC2C)c2c(C)c(C(=O)Nc3cccc(C(F)(F)F)c3)sc2n1 (stereo unspecified)	–	?	18µM	–	–	–
NNc1nc2c(-c3ccc(Cl)cc3)nnn2c2ccccc12	–	–	5.8µM	–	8.2µM	–
COc1cc(/C=N/NC(=O)c2sc3nc(C)cc(C)c3c2N)ccc1O	–	–	15µM	?	?	?
COc1ccc(C(=O)NCCS(=O)(=O)N2CCN(C(=O)c3ccco3)CC2)cc1	–	–	–	–	4.1µM	–
COC(=O)C1C(O)=C(C(C)=Nc2cccc3ccccc23)C(=O)CC1(C)C (stereo unspecified)	–	–	–	–	5.8µM	–
COCCn1c(SCC(=O)N2CCc3ccccc3C2)nc2cc(Cl)ccc2c1=O	?	1.8µM	–	–	–	–
SMILES	KB-3-1 tox	KB-V1 cytotox	MCF10A rerep	HT1080 IDH1KD tx	SW480 rereplic	HT1080NT lethal
Cc1ccc(Nc2cc(C(=O)NCCCN3CCOCC3)c3ccccc3n2)cc1C	–	–	10µM	?	?	23µM
COc1ccc(CCNCc2ccc(OCc3ccccc3)cc2)cc1	–	–	?	18µM	–	?
COc1ccc(CCNC(=O)c2nn(C)c3c2CS(=O)(=O)c2ccccc2-3)cc1OC	–	–	?	–	23µM	–
COc1ccc(C2CC(c3ccccc3)=NN2C(=O)COC(=O)c2cccc(S(=O)(=O)N(C)C)c2)cc1 (stereo unspecified)	–	3.7µM	–	–	–	–
Cc1cccc(N(CC(=O)Nc2ccc(F)cc2)S(C)(=O)=O)c1	–	16µM	–	–	–	–
C=CS(=O)(=O)c1ccc(Oc2ccc(S(=O)(=O)C=C)cc2)cc1	?	?	3.26µM	?	?	–
CCN(CC)CCCNC(=O)Cn1cnc2ccc(S(=O)(=O)N3CCC(C)CC3)cc2c1=O	–	–	–	–	?	–
CN(C(=O)CSc1nnc(-c2cccc(F)c2)n1N)C1CCS(=O)(=O)C1 (stereo unspecified)	–	–	–	–	–	–
Nc1nc(N)c2cc(Sc3cccc(C(F)(F)F)c3)ccc2n1	?	?	·	5.8µM	·	5.8µM
COc1ccc2ccccc2c1CN1CCSCC1	–	–	–	–	–	–
COc1ccc([C@H]2CC(=O)C=C(c3ccc(OC)cc3OC)C2)cc1	0.82µM	1.5µM	?	2.1µM	13µM	2.3µM
O=C(Nc1cc(S(=O)(=O)N2CCCCC2)ccc1Cl)c1ccccc1NS(=O)(=O)c1ccc(F)cc1	4.6µM	?	?	?	?	0.58µM
CC(NCc1ccc2c(c1)OCO2)c1ccccc1 (stereo unspecified)	–	–	–	–	–	–
CCCN(CCC)CCCNC(=O)c1ccc2c(c1)N(CC)C(=O)c1ccccc1S2=O (stereo unspecified)	?	–	–	–	–	–
COc1cccc(-n2c(Cc3cc(=O)[nH]c(=O)[nH]3)nnc2SCC(=O)N2CCCCCC2)c1	–	–	–	–	–	–
N/C(=N\OC(=O)COc1ccc(Cl)cc1Cl)c1cccnc1	–	?	–	–	13µM	–
CCOc1ccc(C(C)NC(=O)Cc2ccccc2)cc1OCC (stereo unspecified)	?	–	–	–	14.6µM	–
Cc1cc(C(=O)CSc2n[nH]c(N)n2)c(C)n1-c1ccccc1	–	–	?	?	–	–
CN1CCN(CC/C=C2/c3ccccc3Sc3ccc(S(=O)(=O)N(C)C)cc32)CC1	–	?	?	?	?	26µM
O=c1[nH]c(C2CCN(S(=O)(=O)c3cccc(C(F)(F)F)c3)CC2)nc2c1nnn2Cc1cccc(F)c1	?	?	?	21µM	–	21µM
CCn1c2ccccc2c2cc(C#N)c(N)nc21	–	–	?	–	–	–
Cc1ccccc1C(=O)N/N=C/c1ccccn1	?	20.6µM	–	?	?	–
O=C(Nc1nc(-c2ccccc2)cs1)C1CCCCN1S(=O)(=O)c1ccc(Cl)cc1 (stereo unspecified)	?	13µM	?	?	–	?
